Laboratory results: PubChem BioAssay AID2665 (Vanderbilt High Throughput Screening Facility, 2010)
Calls of active or inactive are those of the source. How the calls were made is not given here.

What was measured:
[1] = target: Muscarinic acetylcholine receptor M1 (Rattus norvegicus) (UniProt P08482); experiment: M5 positive allosteric modulators, analog testing, SAR follow-up, CHO cells, calcium, ACh EC10, single 30 µM (AID 2665); conditions: rat M1 potentiation, CHO calcium; at 30 µM; stronger effect = higher value;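 further: 100% = response to a maximal acetylcholine concentration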
[2] = target: Muscarinic acetylcholine receptor M5 (Homo sapiens) (UniProt P08912); experiment: as above; conditions: CHO hM5 calcium flux, ACh EC10 potentiation; at 30 µM; stronger effect = higher value
Chain of Muscarinic acetylcholine receptor M5 (Homo sapiens) (P08912 whole entry, looked up): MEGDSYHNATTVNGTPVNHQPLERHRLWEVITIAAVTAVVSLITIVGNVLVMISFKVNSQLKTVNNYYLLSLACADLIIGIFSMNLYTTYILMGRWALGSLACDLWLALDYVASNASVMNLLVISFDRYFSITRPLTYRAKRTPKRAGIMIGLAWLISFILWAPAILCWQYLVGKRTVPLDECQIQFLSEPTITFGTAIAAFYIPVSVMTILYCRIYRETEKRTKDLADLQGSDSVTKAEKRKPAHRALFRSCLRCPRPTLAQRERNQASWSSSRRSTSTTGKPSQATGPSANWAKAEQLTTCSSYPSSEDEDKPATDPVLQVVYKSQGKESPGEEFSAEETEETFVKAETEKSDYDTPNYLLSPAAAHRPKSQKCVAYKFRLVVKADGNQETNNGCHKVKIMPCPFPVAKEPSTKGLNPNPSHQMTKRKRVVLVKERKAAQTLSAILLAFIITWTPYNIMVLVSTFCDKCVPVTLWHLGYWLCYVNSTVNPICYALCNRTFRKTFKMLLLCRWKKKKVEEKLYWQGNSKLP

Row | Structure (SMILES) | % ACh max response [1] | % ACh max response [2]
1 | O=C1C(=O)N(Cc2ccccc2F)c2c(F)cccc21 | 42.7% | 42.4% (active)
2 | O=C1C(=O)N(Cc2ccccc2F)c2c(Cl)ccc(Cl)c21 | 12.4% | 14.7% (inactive)
3 | O=C1C(=O)N(Cc2ccccc2F)c2c(Cl)cccc21 | 50.4% | 49.5% (active)
4 | O=C1C(=O)N(Cc2ccccc2C(F)(F)F)c2c(Cl)ccc(Cl)c21 | 21.1% | 16% (inactive)
5 | O=C1C(=O)N(Cc2ccc(F)cc2F)c2ccc(F)cc21 | 47.3% | 60.3% (active)
6 | Cc1cccc2c1N(Cc1ccccc1F)C(=O)C2=O | 24.9% | 24.6% (inactive)
7 | O=C1C(=O)N(Cc2ccc(OC(F)(F)F)cc2)c2c(F)cccc21 | 51.8% | 57.7% (active)
8 | O=C1C(=O)N(Cc2ccc(-c3ccc(Cl)nc3)cc2)c2ccccc21 | 37.1% | 47.8% (active)
9 | O=C1C(=O)N(Cc2ccccc2F)c2ccc(F)cc21 | 40.1% | 46.2% (active)
10 | COc1cccc(CN2C(=O)C(=O)c3cccc(Cl)c32)c1 | 46.9% | 38.7% (active)
11 | COc1cccc(CN2C(=O)C(=O)c3c(Cl)ccc(Cl)c32)c1 | 13.3% | 35.1% (inactive)
12 | O=C1C(=O)N(Cc2ccc(Br)cc2F)c2ccc(Cl)cc21 | 29.9% | 30.4% (inactive)
13 | COc1ccccc1-c1ccc(CN2C(=O)C(=O)c3ccccc32)cc1 | 47.6% | 58.1% (active)
14 | O=C1C(=O)N(Cc2ccc(Br)cc2)c2c(F)cccc21 | 62.7% | 51.7% (active)
15 | COc1ccc(CN2C(=O)C(=O)c3cccc(F)c32)cc1 | 54.6% | 44.4% (active)
16 | COc1ccc(CN2C(=O)C(=O)c3cc(C)ccc32)cc1 | 14.1% | 21.2% (inactive)
17 | COc1cccc(CN2C(=O)C(=O)c3cc(C)ccc32)c1 | 14.5% | 29.6% (inactive)
18 | O=C1C(=O)N(Cc2c(F)cccc2F)c2ccccc21 | 36.6% | 17.4% (inactive)
19 | Cc1ccc2c(c1)C(=O)C(=O)N2Cc1ccccc1C | 20.2% | 29.9% (inactive)
20 | O=C1C(=O)N(Cc2ccccc2F)c2ccc(Cl)cc21 | 23% | 36.3% (inactive)
21 | O=C1C(=O)N(Cc2ccc(Br)cc2)c2ccc(Cl)cc21 | 26.1% | 32% (inactive)
22 | O=C1C(=O)N(Cc2ccccc2C(F)(F)F)c2ccc(OC(F)(F)F)cc21 | 22.6% | 56.5% (active)

Row | Structure (SMILES) | % ACh max response [1] | % ACh max response [2]
23 | O=C1C(=O)N(Cc2ccc(F)cc2F)c2ccccc21 | 44.8% | 40.4% (active)
24 | O=C1C(=O)N(Cc2c(F)cccc2F)c2ccc(OC(F)(F)F)cc21 | 13.6% | 29.8% (inactive)
25 | COc1ccc(CN2C(=O)C(=O)c3cc(Cl)ccc32)cc1 | 20.3% | 32.6% (inactive)
26 | O=C1C(=O)N(Cc2ccccc2C(F)(F)F)c2ccccc21 | 37.9% | 40.2% (active)
27 | COc1cccc(CN2C(=O)C(=O)c3cc(Cl)ccc32)c1 | 16.9% | 27.9% (inactive)
28 | O=C1C(=O)N(Cc2ccc(Br)cc2F)c2ccc(F)cc21 | 70.5% | 64% (active)
29 | O=C1C(=O)N(Cc2ccc(OC(F)(F)F)cc2)c2c(Cl)cccc21 | 43.6% | 72.3% (active)
30 | O=C1C(=O)N(Cc2ccccc2F)c2ccc(OC(F)(F)F)cc21 | 11.3% | 51.8% (active)
31 | Cc1ccc2c(c1)C(=O)C(=O)N2Cc1ccccc1C(F)(F)F | 17.8% | 30.6% (inactive)
32 | COc1ccc(CN2C(=O)C(=O)c3cc(F)ccc32)cc1 | 41.1% | 38.3% (active)
33 | Cc1ccccc1CN1C(=O)C(=O)c2cccc(F)c21 | 30.2% | 27.5% (inactive)
34 | O=C1C(=O)N(Cc2c(F)cccc2F)c2c(Cl)cccc21 | 38.8% | 23.6% (inactive)
35 | O=C1C(=O)N(Cc2ccc(-c3ccc(Cl)cc3)cc2)c2ccccc21 | 45.1% | 6.53% (active)
36 | O=C1C(=O)N(Cc2ccc(-c3ccc(Cl)c(Cl)c3)cc2)c2ccccc21 | 35.3% | 56.3% (active)
37 | O=C1C(=O)N(Cc2ccc(C(F)(F)F)cc2)c2c(Cl)cccc21 | 67% | 70.8% (active)
38 | O=C1C(=O)N(Cc2ccccc2C(F)(F)F)c2c(Cl)cccc21 | 31.1% | 14% (inactive)
39 | O=C1C(=O)N(Cc2ccc(C(F)(F)F)cc2)c2ccc(OC(F)(F)F)cc21 | 25.7% | 67.2% (active)
40 | Cc1ccccc1CN1C(=O)C(=O)c2cc(Cl)ccc21 | 27.6% | 47.3% (active)
41 | Cc1ccccc1CN1C(=O)C(=O)c2cc(F)ccc21 | 37.7% | 40.8% (active)
42 | O=C1C(=O)N(Cc2ccccc2C(F)(F)F)c2c(F)cccc21 | 41.3% | 30.9% (active)
43 | O=C1C(=O)N(Cc2ccc(C(F)(F)F)cc2)c2ccc(Cl)cc21 | 44.1% | 67.4% (active)
44 | CCCOc1ccc(-c2ccc(CN3C(=O)C(=O)c4ccccc43)cc2)cc1 | 24.2% | 48.6% (active)

Row | Structure (SMILES) | % ACh max response [1] | % ACh max response [2]
45 | O=C1C(=O)N(Cc2ccccc2Cl)c2ccc(Cl)cc21 | 21.3% | 44.4% (active)
46 | O=C1C(=O)N(Cc2ccc(Br)cc2)c2c(Cl)ccc(Cl)c21 | 12.1% | 20.7% (inactive)
47 | O=C1C(=O)N(Cc2ccccc2Cl)c2c(F)cccc21 | 18.5% | 20.3% (inactive)
48 | O=C1C(=O)N(Cc2ccc(-c3ccc(F)nc3)cc2)c2ccccc21 | 41% | 46% (active)
49 | O=C1C(=O)N(Cc2ccccc2C(F)(F)F)c2ccc(Cl)cc21 | 29.6% | 48.4% (active)
50 | Cc1ccccc1CN1C(=O)C(=O)c2ccccc21 | 43.2% | 36.3% (active)
51 | O=C1C(=O)N(Cc2ccc(Br)cc2F)c2c(Cl)ccc(Cl)c21 | 9.93% | 12.4% (inactive)
52 | O=C1C(=O)N(Cc2ccc(OC(F)(F)F)cc2)c2ccc(OC(F)(F)F)cc21 | 13.8% | 58.9% (active)
53 | O=C1C(=O)N(Cc2ccc(F)cc2F)c2ccc(Cl)cc21 | 32.4% | 44.9% (active)
54 | Cc1cccc2c1N(Cc1c(F)cccc1F)C(=O)C2=O | 17.3% | 14.4% (inactive)
55 | O=C1C(=O)N(Cc2ccccc2F)c2ccccc21 | 38.9% | 24.5% (active)
56 | COc1ccc(CN2C(=O)C(=O)c3cc(OC(F)(F)F)ccc32)cc1 | 12.7% | 60.7% (active)
57 | O=C1C(=O)N(Cc2ccc(C(F)(F)F)cc2)c2c(F)cccc21 | 60.9% | 71.1% (active)
58 | O=C1C(=O)N(Cc2ccccc2C(F)(F)F)c2ccc(F)cc21 | 47.8% | 36.1% (active)
59 | O=C1C(=O)N(Cc2ccc(OC(F)(F)F)cc2)c2ccc(Cl)cc21 | 31.3% | 47.1% (active)
60 | COc1cccc(CN2C(=O)C(=O)c3cccc(F)c32)c1 | 51.1% | 52% (active)
61 | Cc1ccccc1CN1C(=O)C(=O)c2cc(OC(F)(F)F)ccc21 | 26.2% | 60% (active)
62 | O=C1C(=O)N(Cc2ccc(F)cc2F)c2c(Cl)cccc21 | 64.6% | 61.6% (active)
63 | COc1cccc(CN2C(=O)C(=O)c3ccccc32)c1 | 19.4% | 28% (inactive)
64 | O=C1C(=O)N(Cc2c(F)cccc2F)c2ccc(F)cc21 | 27.6% | 31.1% (inactive)
65 | O=C1C(=O)N(Cc2ccc(OC(F)(F)F)cc2)c2c(Cl)ccc(Cl)c21 | 16% | 23.2% (inactive)
66 | COc1ccc(CN2C(=O)C(=O)c3c(Cl)ccc(Cl)c32)cc1 | 18.6% | 11.7% (inactive)

Row | Structure (SMILES) | % ACh max response [1] | % ACh max response [2]
67 | Cc1ccc2c(c1)C(=O)C(=O)N2Cc1ccc(C(F)(F)F)cc1 | 22.9% | 35.5% (inactive)
68 | Cc1ccc2c(c1)C(=O)C(=O)N2Cc1ccc(Br)cc1 | 19% | 24.1% (inactive)
69 | O=C1C(=O)N(Cc2ccc(Br)cc2)c2c(Cl)cccc21 | 29.9% | 44.3% (active)
70 | COc1cccc(CN2C(=O)C(=O)c3cc(OC(F)(F)F)ccc32)c1 | 28.6% | 70.1% (active)
71 | O=C1C(=O)N(Cc2ccc(Br)cc2)c2ccc(OC(F)(F)F)cc21 | 13.2% | 47.6% (active)
72 | Cc1ccccc1CN1C(=O)C(=O)c2cccc(Cl)c21 | 32.8% | 32.6% (inactive)
73 | O=C1C(=O)N(Cc2ccccc2Cl)c2ccccc21 | 43.4% | 42% (active)
74 | O=C1C(=O)N(Cc2ccc(F)cc2F)c2ccc(OC(F)(F)F)cc21 | 25.9% | 61.9% (active)
75 | O=C1C(=O)N(Cc2ccc(OC(F)(F)F)cc2)c2ccc(F)cc21 | 59.8% | 58.4% (active)
76 | O=C1C(=O)N(Cc2ccc(F)cc2F)c2c(F)cccc21 | 64.4% | 68.9% (active)
77 | COc1ccc(CN2C(=O)C(=O)c3ccccc32)cc1 | 43.6% | 29.2% (active)
78 | Cc1cccc2c1N(Cc1ccc(F)cc1F)C(=O)C2=O | 32.6% | 33.8% (inactive)
79 | O=C1C(=O)N(Cc2ccc(-c3ccc(F)nc3)cc2)c2ccc(OC(F)(F)F)cc21 |  | 78.8% (active)
80 | O=C1C(=O)N(Cc2ccc(-c3ccc(Cl)nc3)cc2)c2ccc(OC(F)(F)F)cc21 |  | 88.2% (active)
81 | COc1ccccc1-c1ccc(CN2C(=O)C(=O)c3cc(OC(F)(F)F)ccc32)cc1 |  | 72.6% (active)
82 | O=C1C(=O)N(Cc2ccc(-c3ccccc3)cc2)c2ccc(OC(F)(F)F)cc21 |  | 82.7% (active)
83 | Cc1ccc2c(c1)C(=O)C(=O)N2Cc1ccc(Br)cc1F | 22.3% | 27.8% (inactive)
84 | O=C1C(=O)N(Cc2ccc(-c3ccc(Cl)c(Cl)c3)cc2)c2ccc(OC(F)(F)F)cc21 |  | 73.5% (active)
85 | Cn1cc(-c2ccc(CN3C(=O)C(=O)c4cc(OC(F)(F)F)ccc43)cc2)cn1 |  | 86.8% (active)
86 | O=C1C(=O)N(CCc2ccc(Br)cc2)c2ccccc21 | 52.4% | 65% (active)
87 | O=C1C(=O)N(Cc2ccc(-c3ccsc3)cc2)c2ccc(OC(F)(F)F)cc21 |  | 92.3% (active)
88 | Cc1ccc2c(c1)C(=O)C(=O)N2Cc1ccccc1Cl | 16.8% | 24.3% (inactive)
